# Measurements taken from PubChem BioAssay AID1794835 (Parasite Biology Lab, Institute for Biomedicine and …, 2023).
# In all, about 2,500 compounds went through this assay and about 45 (2%) were called active. No stated cut-off is given here; in the data, active means inhibition mostly above about 45% (no sharp cut-off); inactive means mostly below about 37%. Only a selection was taken, and actives are over-represented in it overall.
# Test: anti-Giardia activity of synthetic compounds – Compounds Australia Scaffold Library subset, 24/48 h, primary screen (AID 1794835);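 on inhibition: 0% = parasite counts in DMSO vehicle wells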
# Conditions: Giardia lamblia BRIS/91/HEPU/1279 trophozoite counts, imaging, at 10 µM
# [1] = measured here: growth inhibition at 24 h, stronger effect = higher value
compound,measurement,setting,value
COCC(=O)N1CCC(Oc2ncccc2C(=O)N(C)C)CC1,inhibition,stronger effect = higher value,4.8% (inactive)
O=C(c1ccc(F)cc1)N1CCN(c2nc3cc(Br)ccc3n3cccc23)CC1,inhibition,,inactive
COc1cc(S(=O)(=O)N2CCN=C2Cc2ccccc2)c(OC)cc1Cl,inhibition,,inactive
O=C(c1ccc2nc[nH]c2c1)N1CCN(Cc2cccc(Cl)c2)CC1,outcome,,inactive
same,inhibition,[1],6%
CCCC(=O)Nc1nnc(S(=O)(=O)N(C)Cc2ccco2)s1,inhibition,,inactive
Cc1noc2ncc(C(=O)N3CCN(CCO)CC3)cc12,inhibition,,inactive
O=C(NC1CCCCC1)c1nc(Nc2ccccc2)c2ccccc2n1,inhibition,stronger effect = higher value,73.1% (active)
same,inhibition,[1],59.6%
O=C(NC1CCCCC1)c1cc(-c2ccco2)nc2ccccc12,inhibition,stronger effect = higher value,20.8% (inactive)
same,inhibition,[1],17.2%
O=C(c1nc(Nc2ccc(F)cc2)c2ccccc2n1)N1CCCCCC1,inhibition,,inactive
CCC(OC1CCCC1)C(=O)N1CCN(c2nccn2C)CC1 (configuration not stated),outcome,,inactive
same,inhibition,[1],9.4%
CC(=O)Nc1cc(C(=O)NCCCN2CCC(C)CC2)ccc1S(=O)(=O)c1ccc(Cl)cc1,inhibition,stronger effect = higher value,23.9% (inactive)
same,inhibition,[1],5%
Cc1csc(-c2cc(S(=O)(=O)N3c4ccccc4CC3C)c(C)n2C)n1 (configuration not stated),inhibition,stronger effect = higher value,63.6% (active)
same,inhibition,[1],22.6%
CCCNS(=O)(=O)c1cc(-c2nc(-c3cccc(Cl)c3)cs2)n(C)c1C,inhibition,stronger effect = higher value,32.9% (inactive)
same,inhibition,[1],21.9%
Cc1nn(Cc2csc(-c3ccsc3)n2)c(C)c1S(=O)(=O)N1CCc2ccccc21,inhibition,stronger effect = higher value,7.1% (inactive)
same,inhibition,[1],12.8%
CN(Cc1ccccc1)C(=O)c1cccc2c1CCN2C(=O)Nc1ccccc1,outcome,,inactive
same,inhibition,[1],2.8%
CCc1c(C2CCN(C(=O)C3COc4ccccc4O3)CC2)noc1N (configuration not stated),inhibition,,inactive
Cc1ccc(NC(=O)N2CCCC(C)(C(=O)NCc3ccc(F)cc3)C2)cc1 (configuration not stated),inhibition,,inactive
Cc1ccc(C(=O)Nc2cc(-c3nc(C)cs3)sc2C)cc1,inhibition,stronger effect = higher value,56.1% (active)
same,inhibition,[1],28%
COc1ccc(C(=O)Nc2cc(-c3nc(C)cs3)sc2C)cc1OC,inhibition,stronger effect = higher value,27.2% (inactive)
same,inhibition,[1],11.4%
Cc1csc(-c2ccc(CNC(=O)c3cncc(Br)c3)cc2)n1,inhibition,,inactive
O=C(c1cc(Cl)c[nH]1)N1CCCN(Cc2cscn2)CC1,inhibition,,inactive
Cc1noc2nc(-c3ccccc3F)cc(C(=O)N3CCCC3c3nnc4ccccn34)c12 (configuration not stated),inhibition,,inactive
O=C1CCCc2cc(S(=O)(=O)N3CCN(c4ccccc4)CC3)ccc2N1,inhibition,stronger effect = higher value,19.1% (inactive)
same,inhibition,[1],8.5%
CC1(c2ccco2)NC(=O)N(Cc2cn(-c3ccccc3)nc2-c2ccccc2)C1=O (configuration not stated),inhibition,,inactive
Cc1cc2[nH]c(C(=O)Nc3ccccc3C)c(CN3CCOCC3)c2s1,inhibition,stronger effect = higher value,97.7% (active)
same,inhibition,[1],94.7%
Cc1sc2cc(C(=O)NC(C)(C)C)[nH]c2c1CN1CCOCC1,inhibition,stronger effect = higher value,2.4% (inactive)
same,inhibition,[1],3%
COc1ccc(CNC(=O)c2[nH]c3cc(C)sc3c2CN2CCCC2)cc1,inhibition,stronger effect = higher value,35.5% (inactive)
same,inhibition,[1],10.1%
Cc1ccc(S(=O)(=O)N2CCc3nc(N4CCOCC4)[nH]c(=O)c3CC2)cc1C,inhibition,,inactive
Cc1cc(C)c(S(=O)(=O)N2CCN(C)c3ccccc32)c(C)c1,inhibition,,inactive
O=S(=O)(Cc1ccccc1)Nc1cccc(-c2nnc(Cc3ccc4c(c3)OCO4)o2)c1,inhibition,stronger effect = higher value,46.9% (active)
same,inhibition,[1],17.2%
CCc1nnc(-c2nnc(NCc3ccc4c(c3)OCO4)c3ccccc23)o1,outcome,,inactive
same,inhibition,[1],3%
CCOC(=O)c1ccc(S(=O)(=O)Nc2cccc(-c3nnc(-c4ccccc4)o3)c2)cc1,inhibition,stronger effect = higher value,2.3% (inactive)
c1cnc(N2CCN(c3ncnc4nc[nH]c34)CC2)nc1,inhibition,stronger effect = higher value,0.6% (inactive)
O=C(CN1C(=O)CCCc2ccccc21)NCCc1ccco1,inhibition,,inactive
Cc1cc(-c2cc(C(=O)Nc3c(C)n(C)n(-c4ccccc4)c3=O)c3cnn(C(C)C)c3n2)c(C)o1,outcome,,inactive
same,inhibition,[1],2%
CC1CN(C(=O)c2cc(C3CC3)nc3c2cnn3C(C)C)CC(C)O1 (configuration not stated),inhibition,,inactive
Cc1cc(-c2cc(C(=O)Nc3ccc(N4CCN(C)CC4)nc3)c3cnn(C(C)C)c3n2)c(C)o1,inhibition,stronger effect = higher value,98.2% (active)
same,inhibition,[1],95.9%
NC(=O)c1nonc1N,inhibition,,inactive
Cc1ccc(CNC(=O)c2cc(-c3ccc(C)c(C)c3)n(C3CCS(=O)(=O)C3)n2)cc1 (configuration not stated),inhibition,,inactive
Cn1cc2c(n1)c(=O)n(Cc1ccccc1)c(=O)n2CC(=O)Nc1ccc2c(c1)OCCO2,inhibition,,inactive
Cc1nc2c(c(=O)n1CC(=O)Nc1cccc(F)c1)CCN(Cc1ccccc1)C2,outcome,,inactive
same,inhibition,[1],12%
Cn1cc2c(n1)c(=O)n(Cc1ccccc1)c(=O)n2CC(=O)Nc1cccc(F)c1,inhibition,stronger effect = higher value,62.8% (active)
same,inhibition,[1],30.6%
Brc1ccc(-c2nc(-c3ccc4c(c3)ncn4C3CCCC3)no2)o1,inhibition,,inactive
Cc1ccccc1NC(=O)c1c(C)oc2ncnc(N3CCCCC3)c12,inhibition,stronger effect = higher value,15.9% (inactive)
same,inhibition,[1],14.5%
Cc1ccc(C(=O)N2CCN(S(=O)(=O)N3CCN(C)CC3)CC2)o1,inhibition,,inactive
COc1ccc(C)cc1N1C(=N)C(=C2Nc3ccccc3S2)C(c2ccccc2)C1=O (configuration not stated),inhibition,stronger effect = higher value,96.7% (active)
same,inhibition,[1],90.2%
COc1ccc(C(=O)N2c3ccccc3NC(=O)CC2C)cc1OC (configuration not stated),outcome,,inactive
same,inhibition,[1],2.2%
N=C1C(=C2Nc3ccccc3S2)CC(=O)N1C1CC1,outcome,,inactive
same,inhibition,[1],2.5%
CCN(CC)CCCN1C(=O)C(O)=C(C(=O)c2cc3cccc(OC)c3o2)C1c1ccncc1 (configuration not stated),inhibition,,inactive
CCOc1cc(C)ccc1NC(=O)N1CCC12CCC2,inhibition,,inactive
CCn1cc(CN2CCCN(C(=O)c3cc(C4CC4)on3)CC2)cn1,outcome,,inactive
same,inhibition,[1],1.1%
CCOc1ccc(C(=O)Nc2ccc3c(c2)N(C(C)C)C(=O)c2ccccc2O3)cc1,inhibition,stronger effect = higher value,33.8% (inactive)
same,inhibition,[1],18.7%
Cc1ccc(C(=O)Nc2ccc3c(c2)Oc2ccccc2C(=O)N3C)cc1,inhibition,stronger effect = higher value,96.8% (active)
same,inhibition,[1],90.3%
CN1C(=O)c2cc(NC(=O)c3ccc4c(c3)OCO4)ccc2N2CCN=C12,inhibition,stronger effect = higher value,31.6% (inactive)
same,inhibition,[1],11.7%
O=C(NCc1cccc(F)c1)C1CCCN(c2nc3ccccc3n3cccc23)C1 (configuration not stated),outcome,,inactive
same,inhibition,[1],2.2%
CNC(=O)N1C[C@@H](CN(C)C)[C@@H](C2CCN(Cc3ccccn3)CC2)C1,inhibition,,inactive
Cc1ccc(-n2c(=O)c3c(cnn3C)n(CC(=O)Nc3ccccc3C)c2=O)cc1,inhibition,stronger effect = higher value,76.9% (active)
same,inhibition,[1],53.9%
Cc1ccccc1NC(=O)Cn1ccc2sccc2c1=O,inhibition,stronger effect = higher value,19.9% (inactive)
CCCCNC(=O)Cn1c(=O)c2c(C)cc(C)nc2n(-c2ccccc2)c1=O,inhibition,stronger effect = higher value,4.4% (inactive)
CC(=O)c1ccc(C(=O)N2CC=C(c3ccccc3)CC2)s1,inhibition,,inactive
COc1cc(OC)c(C2=CCN(C(=O)c3ccc(C)s3)CC2)c(OC)c1,inhibition,stronger effect = higher value,59.3% (active)
same,inhibition,[1],23.1%
COC(=O)c1ccc(C(=O)N2CCc3sccc3C2)s1,inhibition,,inactive
CC(=O)N1c2ccc(S(=O)(=O)N3CCOCC3)cc2CC1C(=O)NCCN1CCOCC1 (configuration not stated),inhibition,,inactive
CCC(=O)Nc1nc2c(OC)cc(NS(=O)(=O)c3cc(Cl)ccc3OC)cc2s1,inhibition,,inactive
COc1ccc(NC(=O)c2cncc(NS(=O)(=O)c3ccc(C)cc3)c2)cc1,inhibition,,inactive
COc1cc(NS(=O)(=O)c2ccc(C)cc2)cc2sc(NC(=O)c3ccccc3)nc12,inhibition,stronger effect = higher value,50% (active)
same,inhibition,[1],23.6%
COc1ccc(-c2noc(C3CCOCC3)n2)c(OC)c1,inhibition,,inactive
Cc1ccc2nc(-c3ccc(C)c(NC(=O)c4cccnc4)c3)[nH]c2c1,inhibition,stronger effect = higher value,8.2% (inactive)
same,inhibition,[1],2.9%
Cc1cnn(CC(C)NCc2nc(-c3ccccn3)no2)c1 (configuration not stated),inhibition,stronger effect = higher value,19.9% (inactive)
Cc1ccc(-c2cc(C(=O)NCc3cn(C)nc3C)c3ccccc3n2)cc1C,outcome,,inactive
same,inhibition,[1],3%
COc1cccc(-n2nnc3c(=O)n(CC(=O)N4CCCC4)cnc32)c1,inhibition,,inactive
CCOC(=O)c1ccc(S(=O)(=O)N2CCN(C3CCOC3=O)CC2)o1 (configuration not stated),inhibition,,inactive
Cn1nccc1-c1cccc(-c2noc(-c3cccc(F)c3)n2)c1,inhibition,stronger effect = higher value,64.1% (active)
same,inhibition,[1],17.6%
O=S(=O)(c1cc(-c2nc(-c3cccc(F)c3)no2)cs1)N1CCCCC1,inhibition,,inactive
CCN1CCN(c2ccc(-c3nc(-c4cccc(F)c4)no3)cn2)CC1,inhibition,stronger effect = higher value,48.2% (inactive)
same,inhibition,[1],31.4%
O=c1[nH]c(CN2CCC(c3nc4ccccc4o3)CC2)nc2ccsc12,inhibition,,inactive
CC(C)c1ccc(Nc2ncccc2S(=O)(=O)N2CCCC2)cc1,inhibition,stronger effect = higher value,57.5% (active)
same,inhibition,[1],27%
CC(C)c1ccc(NC(=O)c2ccc(F)c(S(=O)(=O)N3CCN(c4ccccc4)CC3)c2)cc1,inhibition,,inactive
CCOC(=O)c1cccc(Nc2ncccc2S(N)(=O)=O)c1,inhibition,stronger effect = higher value,35.4% (inactive)
same,inhibition,[1],14.6%
CC(=O)Nc1nsc(N2CCCC(C(=O)NCc3ccccc3Cl)C2)n1 (configuration not stated),inhibition,stronger effect = higher value,5.9% (inactive)
same,inhibition,[1],4.9%
O=S1(=O)CCC(n2cc(-c3cnn(-c4ccccc4)c3)cn2)C1 (configuration not stated),inhibition,stronger effect = higher value,66.2% (active)
same,inhibition,[1],45.5%
O=C(c1cn2ccccc2n1)N1CCN(C2CCS(=O)(=O)C2)CC1 (configuration not stated),inhibition,,inactive
Cc1ccc2nc(-c3ccccc3)c(CN3CCN(C4CCS(=O)(=O)C4)CC3)n2c1 (configuration not stated),inhibition,,inactive
O=C(c1ccc(F)cc1)N1CCc2[nH]nc(C(=O)N3CCN(c4ccc(F)cc4)CC3)c2C1,inhibition,stronger effect = higher value,0.9% (inactive)
same,inhibition,[1],2.4%
O=C(c1ccc2c(=O)n3c(nc2c1)CCCC3)N1CC=C(c2ccccc2)CC1,inhibition,,inactive
COc1ccccc1-c1cc(C(=O)Nc2sc(Nc3ccccc3)nc2C(N)=O)[nH]n1,inhibition,stronger effect = higher value,11.1% (inactive)
same,inhibition,[1],11.2%
Cc1cccc(C)c1NC(=O)c1cc(-c2ccccc2)nc2c1cnn2Cc1cccnc1,inhibition,stronger effect = higher value,17.5% (inactive)
CN(C)CCn1cc(C(=O)c2cc(Cl)ccc2O)cc1-c1nc2ccccc2c(=O)[nH]1,inhibition,stronger effect = higher value,85.8% (active)
same,inhibition,[1],45%
CN(C)CCCN1C(=O)C(=O)C(=C(O)c2cc(Cl)ccc2O)C1c1ccco1 (configuration not stated),inhibition,stronger effect = higher value,14.6% (inactive)
Cn1cc(C(=O)c2ccccc2O)cc1-c1nc2ccccc2c(=O)[nH]1,inhibition,,inactive
Cc1noc(-c2nn(C)c3c2CN(S(=O)(=O)Cc2cccc(F)c2)CC3)n1,inhibition,stronger effect = higher value,14.3% (inactive)
O=C(CCc1ccc(Cl)cc1Cl)N1CCCC(c2ncn[nH]2)C1 (configuration not stated),inhibition,stronger effect = higher value,0.4% (inactive)
CCCNC1=C(C(=O)Nc2ccc(F)cc2)S(=O)(=O)c2ccccc21,inhibition,stronger effect = higher value,46.5% (inactive)
same,inhibition,[1],21.9%
NC(=O)C1=C(Nc2ccccc2)c2ccccc2S1(=O)=O,inhibition,stronger effect = higher value,48.5% (active)
same,inhibition,[1],12.8%
CN(C)c1nc(N(C)C)nc(N2CC(=O)N(c3ccc(Cl)c(Cl)c3)C2=N)n1,inhibition,stronger effect = higher value,16% (inactive)
same,inhibition,[1],9.5%
